Most compounds without a hit are left out; they make up all but 18% or so of the library.
TDP1 cell CPT: growth inhibition of DT40 Tdp1-/-;hTDP1 cells with camptothecin (screen for TDP1 inhibitors); chicken DT40 Tdp1-/-;hTDP1 cells + 20 nM CPT, ATP luminescence, 48 h; Potency, µM (titrated, usually from 46.2 µM), without a hit: top-dose activity change, negative = growth inhibition, actives largely listed as inhibitors; 420,000 tested, 12% active; note: potency is the fitted concentration of half-maximal effect; nearly all actives have a fitted effect of over 55% in size
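Cell growth measured by CellTiter-Glo luminescence after a minimum 48 h, 37 C compound exposure with 20 nM CPT in Tdp1-knockout DT40 cells stably expressing hTDP1, seeded 400/well; qHTS titration format.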
CtBP-E1A inh: blocks the CtBP interaction with E1A; activity change, % (concentration not given with the values); AID 651724; AlphaScreen GST-E1A/His-CtBP binding, 1536-well; hits give low values; 340,000 tested, 0.49% active; in the data active = activity change below about -65%; inconclusive = mostly about -30% to -63%
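Protein mix (5X: 125 nM each GST-E1A, His-CtBP) was incubated with pinned compound 2 h at 37 deg C in dark, in 50 mM Tris pH 8.0 buffer with 300 mM NaCl. Glutathione donor and nickel acceptor beads followed; AlphaScreen signal read after 1 h.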
DT40 TDP1 no CPT: qHTS for Inhibitors of human tyrosyl-DNA phosphodiesterase 1 (TDP1): qHTS in cells in absence of CPT; DT40 Tdp1-/- hTDP1 cells, no CPT, ATP luminescence, 48 h; Potency, µM (highest dose often 46.2 µM), for inactives: top-dose activity change, negative = growth inhibition, hits mostly inhibitors; AID 686978, 2013; 420,000 tested, 15% active; note: potency is the fitted concentration of half-maximal effect; nearly all actives have a fitted effect of over 55% in size
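No-CPT arm: Tdp1-/-;hTDP1 DT40 cells (400/well) plus compounds, incubated ≥48 hr at 37 °C. Readout CellTiter-Glo luminescence.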
TDP1 inh: TDP1 (human) enzyme inhibition; Q9NUW8; recombinant TDP1, AlphaScreen DNA substrate cleavage; Potency, µM (series often up to 130 µM), without a hit: at the highest dose activity change, negative = inhibition, hits mostly inhibitors; 350,000 tested, 0.28% active; note: potency is the fitted concentration of half-maximal effect; nearly all actives have a fitted effect of over 40% in size
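AlphaScreen read-out: signal falls as enzyme removes the 3' tyrosine-FITC from a 5'-biotinylated DNA oligo (15 nM, 5 min, RT). Enzyme was E. coli-made recombinant Tdp1 at 1 nM, exposed to compound for 15 min beforehand; beads 10 ug/ml, 10 min.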
Six1-Eya2 inh: inhibitors of human Six1/Eya2 interaction; Q15475+O00167; activity change, % (concentration not given with the values); AlphaScreen GST-Six1/His-Eya2 binding, biochemical; hits give low values; 360,000 tested, 0.56% active; in the data active = activity change below about -65%; inconclusive = mostly about -30% to -63%
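Six1/Eya2 binding was read as AlphaScreen signal after compounds were pinned into GST-Six1 plus His-tagged Eya2 (5X stock 250/500 nM) in pH 8.0 Tris/NaCl/TCEP buffer, beads added, then incubated 1 h, 37 C, dark.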
IL-1B inflam inh: inflammasome signaling inhibition, IL-1 beta readout; 360,000 tested, 4.7% active; activity change, % at 57.5 µM; THP-1 LPS/ATP IL-1B secretion, AlphaLISA, 16 h; hits give low values; AID 743279; in the data active = activity change below about -50%; inconclusive = mostly about -30% to -49%
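THP-1 cells pretreated 1 hr with compounds (up to 57.5 uM final), then stimulated with LPS (250 ng/mL final) plus ATP (1.25 mM final); secreted IL-1B measured by AlphaLISA after 16 hr, decreased signal indicating inhibition.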
* marks the source's active call; other numbers are inactive results; ? = inconclusive; / = no result shown; [ ] = dose if it differs, or a comment. Unless noted, calls come from the whole dose curve; as a rule, active = well fitted curve in the direction sought with a large enough effect; inconclusive = small, poorly fitted or top-dose-only effect, or another doubt; inactive = no such curve, though single readings can be large; an effect the other way counts as inactive or inconclusive. % is set by controls: 0 for no effect and ±100 for the full control effect.

SMILES	TDP1 cell CPT	CtBP-E1A inh	DT40 TDP1 no CPT	TDP1 inh	Six1-Eya2 inh	IL-1B inflam inh
C#CCN(C(=O)C1CCC(=O)N(CCc2cccc(F)c2)C1)C1CCCCC1 (stereo unspecified)	18µM*	3	6.5µM*	/	21	2
N#Cc1cc2sc3nc4ccccc4n3c2cc1C#N	/	/	/	12%	/	/
Cc1ccc(C)c(C(=O)N(Cc2nc(-c3ccc(Cl)cc3)no2)C(C)C)c1	?	5	18µM*	5%	0	-8
O=C(CN1C(=O)CCOc2ccccc21)Nc1cccc(S(=O)(=O)N2CCOCC2)c1	7%	-4	-18%	0%	-4	0
CC(CCc1ccccc1)NC(=O)CCC1CCCC1 (stereo unspecified)	6%	/	-21%	/	-1	-3
Cc1c(Cl)cccc1-c1ccc(/C=C(\C#N)c2nc3ccccc3[nH]2)o1	10µM*	/	4.1µM*	-2%	/	/
CCOC(=O)c1ccc(Nc2ccc([N+](=O)[O-])cn2)cc1	-13%	-8	-13%	3%	5	8
O=C(Cn1cccc1)N1CCc2ccccc21	-19%	-11	-6%	7%	-2	-7
Cn1c(NCC(O)CO)nc2c1c(=O)n(Cc1ccc(Cl)c(Cl)c1)c(=O)n2C (stereo unspecified)	?	-23	?	7%	-28	-7
O=S1(=O)CC(N2CCSCC2)CN1Cc1cn(Cc2ccc(Cl)cc2)nn1 (stereo unspecified)	-6%	-24	-18%	/	10	15
Cc1ccc(-n2nc3c(=O)n(CC(=O)NCCC4=CCCCC4)nc(C)c3c2C)cc1	?	/	?	1%	23	1
Cc1ccc(NC(=O)CCCc2nnc3n(C)c(=O)c4sccc4n23)cc1F	?	/	?	6%	/	/
CC(=O)Nc1ccc(NC(=O)C2CC(=O)N(c3cccc(Cl)c3)C2)cc1 (stereo unspecified)	?	/	?	-1%	2	23
COc1cccc(CNC(=S)Nc2ccc3c(c2)c(=O)n(C)n3Cc2ccc(F)cc2)c1	?	-25	-26%	/	-8	-9
COCc1cc(N2CCN(c3ccccc3F)CC2)nc(-c2ccccc2)n1	?	3	12µM*	-2%	-1	38
COc1ccc2nc(Nc3ccccc3)sc2c1	-1%	-2	?	1%	-6	-67*
CCN(CC)c1ccc(C(=O)OCC(=O)Nc2cccc(S(=O)(=O)NC3=NCCCCC3)c2)cc1	?	-20	18µM*	1%	-17	-7
CCCC12CN3CCN(CC(C3)/C1=N\NC(=O)c1ccc(C(C)(C)C)cc1)C2	-16%	6	-6%	0%	0	15
COc1ccccc1-c1noc(-c2ccc(NCC3CCCO3)c([N+](=O)[O-])c2)n1 (stereo unspecified)	18µM*	/	8.2µM*	9%	/	/
Cn1c(N)c(S(=O)(=O)N2CCN(Cc3ccccc3)CC2)c(=O)n(C)c1=O	28%	-24	-16%	5%	3	5
Cc1cccc(C(=O)N2CCC(Cc3ccccc3)CC2)c1[N+](=O)[O-]	8.2µM*	5	6.5µM*	3%	-9	-87*
Cc1cnc(NC(=O)CSc2ncn(-c3ccccc3)n2)s1	-22%	-7	?	0%[56.1 µM]	-5	-4
CCN(C(=S)Nc1ccccc1F)C1CCCCC1	?	1	23µM*	-4%	3	-8
N#Cc1ccc(CN2CC3(CCN(C(=O)c4cc(C(F)(F)F)cc(C(F)(F)F)c4)CC3)C2)cc1	21µM*	/	10µM*	/	/	/
OB(O)c1csc2ccccc12	-4%	/	11µM*	-1%	/	/
Cc1noc2ncnc(N3CCN(c4ccccc4F)CC3)c12	21µM*	/	23µM*	1%	/	/

Source: PubChem BioAssay (National Center for Advancing Translational Sciences (NCATS))
